The list is not random: actives were taken first. Their share in the collection is about 1.5%.
EBV gp42 block = Epstein-Barr virus gp42 inhibitors, primary screen, biochemical, uHTS, fluorescence polarization; AID 1085, 2008; Fluorescence polarization binding assay, mP read-out; hit rate 0.42% among 220,000; inhibition, % (tested at 21.74 µM); in the data active = inhibition above about 50%
E coli Lon inh = inhibitors of E. coli Lon protease, primary screen, biochemical, fluorescence polarization; AID 602123, 2011; inhibition, % at 7.94 µM; purified E. coli Lon protease; hit rate 0.42% among 360,000; P0A9M0; in the data active = inhibition above about 13%, passing the limit was not always enough
Keap1-Nrf2 PPI = Keap1-Nrf2 protein-protein interaction inhibitors, primary screen, biochemical, fluorescence polarization, single point | Kelch-like ECH-associated protein 1 (Homo sapiens), Q14145 | Keap1 Kelch-Nrf2 peptide fluorescence polarization, 1536-well | inhibition, % at 9.4 µM | hit rate 0.15% among 340,000 | AID 504523, 2011; in the data active = inhibition above about 12%;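 also: human Keap1 Kelch domain with fluorescein labeled Nrf2 9mer peptide probe; higher means more block of Keap1 binding to Nrf2 peptide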
Target sequence (Q14145 whole entry, looked up, the tested form may be a part): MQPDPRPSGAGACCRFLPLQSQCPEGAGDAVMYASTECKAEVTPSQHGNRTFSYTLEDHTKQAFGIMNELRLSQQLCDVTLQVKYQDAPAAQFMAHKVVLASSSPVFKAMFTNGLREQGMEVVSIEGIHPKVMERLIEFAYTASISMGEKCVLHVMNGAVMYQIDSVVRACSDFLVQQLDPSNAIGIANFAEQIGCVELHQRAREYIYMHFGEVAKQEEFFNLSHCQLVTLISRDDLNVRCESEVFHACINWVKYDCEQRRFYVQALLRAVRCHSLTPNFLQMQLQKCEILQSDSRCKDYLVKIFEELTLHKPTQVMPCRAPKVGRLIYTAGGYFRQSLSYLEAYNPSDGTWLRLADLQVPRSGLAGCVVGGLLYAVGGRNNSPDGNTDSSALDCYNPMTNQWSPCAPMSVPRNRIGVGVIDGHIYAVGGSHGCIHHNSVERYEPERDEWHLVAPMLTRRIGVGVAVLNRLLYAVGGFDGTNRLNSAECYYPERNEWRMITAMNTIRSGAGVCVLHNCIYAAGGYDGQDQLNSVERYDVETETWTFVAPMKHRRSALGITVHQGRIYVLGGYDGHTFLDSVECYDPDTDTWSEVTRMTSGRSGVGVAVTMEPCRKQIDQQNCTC
GLD-1 RNA inh = GLD-1/TGE RNA complex disruptors, primary screen, biochemical, fluorescence polarization; purified GLD-1 + fluorescein TGE RNA; inhibition, % at 5.96 µM; hit rate 0.44% among 320,000; Female germline-specific tumor suppressor gld-1 (Caenorhabditis elegans), Q17339; AID 2280, 2010;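 active = percent inhibition above a per-plate cutoff, the plate mean of test compounds plus 3 SD, cut at about 30% in these data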
LANA-H2A inh = blockers of LANA interaction with H2A/H2B – biochemical, FP readout, HTS, primary screen; cell-free LANA-H2A/H2B peptide, fluorescence polarization; Protein LANA1 (Human herpesvirus 8 type P (isolate GK18)), Q9QR71; hit rate 0.6% among 320,000; inhibition, % (no concentration beside the values); AID 2629, 2010; in the data active = inhibition mostly above about 10%, no sharp cut-off; inactive = mostly below about 6.7%
C-LANA FP = inhibitors of KSHV C-LANA binding to DNA, primary screen, biochemical, fluorescence polarization, FAM-LBS DNA, MBP-C-LANA, single point; inhibition, % at 9 µM; hit rate 0.078% among 340,000; AID 504423, 2011;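 active = highest replicate inhibition at or above 60% at 9 µM, even if other replicates fall short; inactive = all replicates below 60% inhibition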
A number is an active result; – = inactive; · = no result shown; + = active, no number.

SMILES | EBV gp42 block | E coli Lon inh | Keap1-Nrf2 PPI | GLD-1 RNA inh | LANA-H2A inh | C-LANA FP
O=C(CSc1nnc(-c2ccco2)c(-c2ccco2)n1)Nc1ccccc1 | – | 157 | – | – | – | –
CCCC(=O)Nc1sc(Cc2ccccc2)c(C)c1C(N)=O | – | – | – | – | – | –
COc1ccccc1Cc1c(-c2cccc(Cl)c2)nc2ccc(Br)cn12 | · | – | · | · | · | ·
O=C(NC1CC1)c1ccc(NS(=O)(=O)c2ccccc2)cc1 | · | – | – | – | – | –
CCN1C(=O)c2cccc3c(Cl)ccc(c23)C1=O | – | – | – | – | – | –
N#C/C(=C\C1=C(N2CCOCC2)C(=C/c2cccc([N+](=O)[O-])c2)/CC1)C(=O)Nc1ccccc1F | 86 | – | – | – | – | –
O=C1C2CC=C(Cl)CC2C(=O)N1CN(Cc1ccco1)CN1C(=O)C2CC=C(Cl)CC2C1=O (stereo unspecified) | – | – | – | 44 | – | –
C=CCn1c(C)cc(C(=O)COC(=O)COc2ccccc2C#N)c1C | 90.0 | – | – | – | – | –
Oc1ccccc1/C=N/Nc1ncc(Br)cn1 | – | – | – | – | + | –
Cc1ccc(C2(C)NC(=O)N(CC(=O)N(Cc3ccccc3)C(C)(C)C)C2=O)cc1 (stereo unspecified) | · | – | – | – | 17 | –
CC(=O)c1cccc(NC(=S)NC(=O)c2ccccc2Cl)c1 | – | – | – | – | – | –
COCCN1CCC(CO)C1 (stereo unspecified) | · | – | – | · | · | –
Cc1cc(/C=C2\SC(=S)N(Cc3ccco3)C2=O)c(C)n1-c1cccnc1 | 122 | – | – | · | · | –
Cc1ccc(CNC(=O)CCS(=O)(=O)c2ccc(C)cc2)cc1 | – | – | – | – | – | –
Cc1ccc(F)c(S(=O)(=O)NC(=O)C2(C)CCN2C(=O)Cc2ccsc2)c1 (stereo unspecified) | · | – | · | · | · | ·
CC(C)C[C@H]1C(=O)N2CCC[C@H]2[C@]2(O)O[C@](NC(=O)[C@@H]3C=C4c5cccc6[nH]c(Br)c(c56)CC4N(C)C3)(C(C)C)C(=O)N12 (stereo partly specified) | – | – | – | 95 | – | –
C=CCN1C(=O)/C(=C/c2ccc(N(C)C)cc2)S/C1=N\c1nnc(CC)s1 | 52.9 | · | · | · | · | ·
COC(=O)CCCC1=CC2=CC(=O)C(C)(OC(=O)C3CCCC3)C(=O)C2=CO1 (stereo unspecified) | – | · | – | 48 | – | –
C=CCn1c(O)c(N=NC(=O)CNC(=O)/C=C/c2ccc(OC)cc2)c2ccccc21 | – | – | – | – | – | –
Nc1ccc2c(c1Cl)C(=O)c1ccc(N)c(Cl)c1C2=O | 76 | – | – | · | · | –
Cn1cnc2c(cnn2C)c1=O | · | – | – | · | · | –
CCCNC(=O)C1(C)CCCN(C(=O)c2ccc(F)c(Cl)c2)C1 (stereo unspecified) | · | – | · | · | · | ·
O=C1CN(S(=O)(=O)c2ccccc2Cl)CCN1 | · | – | – | · | · | –
COc1cc(/C=C2\C(=O)N(c3ccccc3)N=C2C)ccc1Oc1ccc([N+](=O)[O-])cc1[N+](=O)[O-] | – | – | – | – | – | –
C[C@]12c3[nH]c4ccccc4c3CCN1C(=O)C(CC(=O)NCc1cccc(C(F)(F)F)c1)C[C@@H]2C(=O)N1CCCCC1 (stereo partly specified) | · | – | – | – | – | –
SMILES | EBV gp42 block | E coli Lon inh | Keap1-Nrf2 PPI | GLD-1 RNA inh | LANA-H2A inh | C-LANA FP
CCOC(=O)C1CCN(c2c(NC3CCCc4ccccc43)c(=O)c2=O)CC1 (stereo unspecified) | – | – | – | – | – | –
N=C1/C(=C\c2ccc(-c3ccc(C(=O)O)cc3)o2)C(=O)N=C2SC=C(c3ccccc3)N12 | 61 | – | – | · | · | –
CCCCn1nc(C(=O)NCC(=O)Nc2c(C)cccc2C)c2ccccc2c1=O | · | – | – | – | + | –
Cc1ccc(C)c(S(=O)(=O)C(C#N)c2nc3ccccc3nc2N2CCCC2)c1 (stereo unspecified) | 110 | – | – | 51 | – | –
N=C1/C(=C\c2ccc(-c3cccc(Cl)c3)o2)C(=O)N=C2SC=C(c3ccccc3)N12 | – | – | – | – | – | –
O=C(Nc1ccccc1C(=O)O)c1cccc(S(=O)(=O)Nc2ccc(Br)cc2)c1 | · | – | – | – | 19 | –
CC(C)C(=O)NC(c1ccc(N(C)C)cc1)c1c(O)ccc2ccccc12 (stereo unspecified) | – | – | – | – | 27 | –
CCc1ccc(C(=O)N/N=C/c2ccc(Cl)cc2Cl)nc1 | – | · | · | – | 40 | ·
CCc1nc2c(OCC(=O)C(C)(C)C)cccn2c1N(C=O)Cc1ccc(OC)cc1 | · | – | · | · | · | ·
Cc1cc(C(=O)COC(=O)COc2ccccc2C#N)c(C)n1CC1CCCO1 (stereo unspecified) | · | – | – | – | – | –
CCCCC1=CC2=CC(=O)C(C)(OC(=O)CC)C(=O)C2=CN1Cc1ccc(OC)cc1 (stereo unspecified) | – | – | – | – | – | –
COc1ccc(C2CC=C(C(C)=O)CN2S(=O)(=O)c2ccc(Cl)cc2)cc1 (stereo unspecified) | · | – | · | · | · | ·
O=C(CN1CCN(S(=O)(=O)N2CCOCC2)CC1)Nc1cc(Cl)cc(Cl)c1 | · | – | – | – | – | –
O=C1NC(=S)N(C(=O)c2ccc(F)cc2)/C1=C/c1ccccc1 | – | – | – | – | – | –
COc1cc(/C=N/c2oc(-c3ccccc3)cc2C#N)ccc1O | 57 | – | – | – | – | –
Cn1nc(C(=O)Nc2cc(Cl)ccc2N2CCCC2)c2ccccc2c1=O | · | – | – | – | 48 | –
O=C(CNS(=O)(=O)c1ccccc1Br)OCC(=O)N1CCc2ccccc21 | – | – | – | – | – | –
N#Cc1c(SCc2c(Cl)cccc2Cl)nc(N)[nH]c1=S | · | – | – | – | 11 | –
Cc1cc(C=C2C(=O)c3ccccc3C2=O)c(C)n1-c1ccc(Cl)cc1 | 61 | – | – | · | · | –
Fc1ccc(COc2ccc(C(=S)N3CCCC3)cc2)cc1 | · | – | – | – | 22.2 | –
Cn1nc(-c2ccc(Cl)cc2)nc2c(=O)n(C)c(=O)nc1-2 | 54.1 | · | · | 78.4 | – | ·
COc1ccccc1N1CCN(C(=O)c2c(-c3ccccc3)noc2C)CC1 | – | – | – | – | – | –
COc1ccc(S(=O)(=O)CCC(=O)NCCc2cccc(C)c2)cc1 | – | – | – | – | – | –
Cc1ccc(N2C(=O)N(CC(=O)Nc3ccc(C)cc3[N+](=O)[O-])C(=O)C2C)cc1 (stereo unspecified) | · | – | – | – | – | –
O=C1CC2(CCN(C(=O)c3cccc(Cl)c3)CC2)Oc2ccccc21 | · | – | – | – | – | –
COc1ccc(-c2nc(CS(=O)CC(=O)NCc3cccnc3)c(C)o2)cc1 (stereo unspecified) | 136 | – | – | – | – | –

Screening data as filed in PubChem.
